This is an account of results in PMC7819943, “Rice protein-binding microarrays: a tool to detect cis-acting elements near promoter regions in rice”.

In all, about 35,000 sequences were measured (“fluorescence intensity (a.u.)”: median about 10,000, highest 2% from about 52,000 on). For the sample, the highest values were picked, then their nearest neighbours and some sequences at random.

The assay has as its target T1, OsWOX13 (Oryza sativa, UniProt Q5QMM3 1-267).
T1 sequence: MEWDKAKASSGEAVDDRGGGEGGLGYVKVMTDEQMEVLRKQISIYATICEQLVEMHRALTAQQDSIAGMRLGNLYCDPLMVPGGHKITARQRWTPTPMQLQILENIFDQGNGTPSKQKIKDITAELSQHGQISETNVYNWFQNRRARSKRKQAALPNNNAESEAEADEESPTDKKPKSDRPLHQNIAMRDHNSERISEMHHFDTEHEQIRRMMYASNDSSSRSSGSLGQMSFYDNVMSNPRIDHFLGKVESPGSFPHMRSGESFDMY
As to the kind of experiment: protein-binding microarray (RPBM); PBS, 2% BSA, 51.3 ng/ul salmon testes DNA, 50 uM zinc acetate, 200 nM TF, 25 C, 1 h; high values mean tight binding. The note with it: protein: recombinant; tags: N-terminal polyhistidine and DsRed monomer fusion (pET32a); label: CyDye5-dUTP incorporated in the synthesized complementary strand; 3' TTTTT single-stranded linker to array surface; dsDNA, one strand shown. The procedure, abridged:
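For the binding signal, per-feature fluorescence intensity was read in arbitrary units on an Axon 4000B scanner. Before scanning, a 2% BSA-blocked custom Agilent array made double-stranded with Cy5-dUTP was washed after 1 h at 25 °C with 200 nM protein and 50 µM zinc acetate. The proteins were Ni–NTA-purified transcription factors with N-terminal polyhistidine and DsRed fusions, expressed in E. coli BL21-CodonPlus.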
For “TTAATTGTAAGTTTAACTATTGCTACTTCGCTTGCAGCGTCGGAGTCACCTAGTGCAG”, the binding signal is 13600 fluorescence intensity (a.u.). The value for “TGCCCCAATGATTTTGTACCACAGACCAGCTCAAGTTGCCCGGAGTCACCTAGTGCAG” was 4400 fluorescence intensity (a.u.); that for “TGATGATTAGTCGATTACTGTTTTCCTATAGCCATCGTTACGGAGTCACCTAGTGCAG” was 30100 fluorescence intensity (a.u.). Take “TGCAGTGATAATTTAGGATTATTTAAGATTTGCACAGTGGCGGAGTCACCTAGTGCAG”: the binding signal is 12500 fluorescence intensity (a.u.). The value for “GATTCCCTTCTTTTCTTTGGTTGATTTCTTTCTGTATTTCCGGAGTCACCTAGTGCAG” was 5880 fluorescence intensity (a.u.); that for “TTAGCTATCACAGACACAATCACACAACGATGGTAAAACACGGAGTCACCTAGTGCAG” was 6740 fluorescence intensity (a.u.). The value for “ACGCCATGATTTGACAATGTGATGCTACAGTAAACATTTGCGGAGTCACCTAGTGCAG” was 23300 fluorescence intensity (a.u.); that for “AGGTTGATTAACTGTTTCATGAATTTGGTATGTTTGCAGTCGGAGTCACCTAGTGCAG” was 53300 fluorescence intensity (a.u.); that for “GATCAAATTAATAGGTAACCCGCTGGTCAAACCTATGGGTCGGAGTCACCTAGTGCAG” was 18000 fluorescence intensity (a.u.). The value for “TTTAATTGATTTTGTTTAGAATTTGAGGACATGATCCACGCGGAGTCACCTAGTGCAG” was 62900 fluorescence intensity (a.u.); that for “AGTCTAATTGAGTGATTGTATACATGTTCAATGTTCATGGCGGAGTCACCTAGTGCAG” was 65300 fluorescence intensity (a.u.). In the case of “TTTCTGATTTACGTGGCTTGTGAGTAGGGCGCCTCCTCATCGGAGTCACCTAGTGCAG”, the binding signal was 8000 fluorescence intensity (a.u.). The value for “AAGATTTAATTGTTACGAACACAACGGCGTAATCGGATCGCGGAGTCACCTAGTGCAG” was 36000 fluorescence intensity (a.u.). Next, “AAATAACTGGTGGATATTTGTACGCTGCCCCTGAGGAACTCGGAGTCACCTAGTGCAG”: 3900 fluorescence intensity (a.u.); “GATAATTCTTATGTTACTGACTAATATGATAGTACTGAGTCGGAGTCACCTAGTGCAG”: 5770 fluorescence intensity (a.u.); “CTGAGGACACTTAATGATTGATGCTCATAATATATTGTTTCGGAGTCACCTAGTGCAG”: 17300 fluorescence intensity (a.u.). The value for “TAATTTTCTGAGTGATCAAATAATTGACCATAATTTTCCACGGAGTCACCTAGTGCAG” was 8420 fluorescence intensity (a.u.); that for “TGTTGTTAGATGATAAAACATGATTAATATTTTATGCGTGCGGAGTCACCTAGTGCAG” was 3610 fluorescence intensity (a.u.). With “GTGACTGACTGATGATAAATTTGATAATACGCGTCGTTAGCGGAGTCACCTAGTGCAG”, the binding signal is 63100 fluorescence intensity (a.u.). Next, “GAGGGAGTACTAATTATTTAATTTGATGATTATAATACTTCGGAGTCACCTAGTGCAG”: 17900 fluorescence intensity (a.u.).

As for “CTTTAAATTTTAACTTTTGCATTGGCTTATTAGACCAACTCGGAGTCACCTAGTGCAG”, the binding signal is 4620 fluorescence intensity (a.u.). The value for “ACAGTTCCTTTGTGCCAATCATTGAACCCGGGAATGCTGGCGGAGTCACCTAGTGCAG” was 4780 fluorescence intensity (a.u.); that for “TCCCTGAATTTTAGGAGTGATTGGACCTAAAGTTGAGGAGCGGAGTCACCTAGTGCAG” was 17200 fluorescence intensity (a.u.). Regarding “AATTGATTATTCCTAACAACATTCCGCGGATTAATTTTCTCGGAGTCACCTAGTGCAG”, the binding signal was 15500 fluorescence intensity (a.u.). The value for “AATATTAGTATTAATTGATAAAAGTTCGTCACGCGAGTTACGGAGTCACCTAGTGCAG” was 18200 fluorescence intensity (a.u.); that for “ATTAACCATAACCTAATTTGGATAAGCCGACATGGATCGGCGGAGTCACCTAGTGCAG” was 8230 fluorescence intensity (a.u.). The value for “AAGTGATTGAAATTTAATTCATGATCCTAAACCATACAACCGGAGTCACCTAGTGCAG” was 53200 fluorescence intensity (a.u.). The value for “AATGCTTGATTGCACTTCGCTGTTCAGTTCATCATGCCTACGGAGTCACCTAGTGCAG” was 27400 fluorescence intensity (a.u.); that for “GGAGGGAGTAGAATAATGATTGATTTAAGTTAATACTAGCCGGAGTCACCTAGTGCAG” was 23500 fluorescence intensity (a.u.). Turning to “GATAATTTGGTCATTGCTAAAATATTTGGGAAAAGTTAGCCGGAGTCACCTAGTGCAG”, the binding signal was 23700 fluorescence intensity (a.u.). Next, “TAAACTTAATTTTAAAATCATAATTCAGAAATGTGGTGAACGGAGTCACCTAGTGCAG”: 30500 fluorescence intensity (a.u.); “ATATGATAATAATTATTTAAAGAAATAAATTTATTTTGGACGGAGTCACCTAGTGCAG”: 28700 fluorescence intensity (a.u.).

Regarding “AGGATTAATTAGGCTTAATAAATTCGTCTCGCAGTTTACACGGAGTCACCTAGTGCAG”, the binding signal is 22000 fluorescence intensity (a.u.). The value for “CAAAACAGACATAATCTTGTTGGACAGACGTAGCCATGAACGGAGTCACCTAGTGCAG” was 12500 fluorescence intensity (a.u.); that for “ATAAATAAACTTATTTTGAGATAATGGTGTAATAGTGTAGCGGAGTCACCTAGTGCAG” was 5300 fluorescence intensity (a.u.); that for “AATTAATTTAGCCCCTAATTAATTAGCAGCCAATCAACGGCGGAGTCACCTAGTGCAG” was 54000 fluorescence intensity (a.u.). The value for “TTTAATTTACAGTTAAATTAACTTAATCTGTAAAAGGGATCGGAGTCACCTAGTGCAG” was 57500 fluorescence intensity (a.u.). The value for “CCTTGATGATTGAACCAGTCAGCCCCAACATCTCTATAAACGGAGTCACCTAGTGCAG” was 25800 fluorescence intensity (a.u.).

For “GCTAATTGCAATTTTGGCCGTCCATAAAGAGCTTGCGGCCCGGAGTCACCTAGTGCAG”, the binding signal is 52900 fluorescence intensity (a.u.).

For “CTTATTCACTTGTGATTGTGATGATTAGCGAACAGAGTTGCGGAGTCACCTAGTGCAG”, the binding signal was 18700 fluorescence intensity (a.u.).

Take “GCCTAATTAATCCGTCATTAGCAAATGTTTATTGTAGCACCGGAGTCACCTAGTGCAG”: the binding signal was 38200 fluorescence intensity (a.u.). On to “ACTTGATTTCTCTGTTGGAAGATGGGTATATTTCGAGACCCGGAGTCACCTAGTGCAG”, for which the binding signal is 17200 fluorescence intensity (a.u.).
